In PMC5540273 (PLoS ONE, 2017):
pKd: −log10 of the molar value.

What follows are compounds tested on T1, MEK5.
T1 construct: gene MAP2K5
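Also: kd values determined as follow-up on hits from a single-replicate KINOMEscan panel screen.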

Compound | pKd
Cc1ccc(Oc2ccc(Nc3ncnc4cc[nH]c34)cc2C)cn1 | 8.05
COc1cc2ncn(-c3cc(OCCCc4ccccc4)c(C(N)=O)s3)c2cc1OC [GSK205189] | 6.55
COc1cc2nccc(Nc3ccc(OCc4ccc(NC(C)=O)cc4)cc3)c2cc1OC.Cl [GW440135] | 7.28
COc1cccc(-n2cnc3c(N)ncnc32)c1 [SKF-97416] | 5.89
COc1cc2nccc(Nc3cccc(Oc4ccccc4)c3)c2cc1OC.Cl [GW284543] | 7.96
COc1cc2ncn(-c3cc(OCc4ccc(S(C)(=O)=O)cc4)c(C(N)=O)s3)c2cc1OC [GW869979] | 6.33
COc1cc2ncn(-c3cc(OCc4ccncc4Br)c(C(N)=O)s3)c2cc1OC [GW854278] | 7.11
COc1cc(Nc2nccc(N3CCC(NC(=O)C4COc5ccccc5O4)C3)n2)cc(OC)c1OC (centres unmarked) [GSK1379761] | 6.74
Nc1n[nH]c2ncc(-c3ccccc3)cc12 [SB-517081] | 6.18
Nc1nccc2scc(-c3ccc4c(c3)CCN4C(=O)Cc3ccccc3)c12 [GSK2576924] | 6.28
COc1cc2ncn(-c3cc(OCc4ccncc4)c(C(N)=O)s3)c2cc1OC [GSK336313] | 6.17

Each compound was assayed on MYLK2.

Compound | pKd
O=C(Nc1n[nH]c2cc(-c3ccccc3F)ccc12)C1CC1 [SB-733371] | 6.96
O=C(Nc1n[nH]c2nc(-c3ccccc3)c(Cl)cc12)C1CC1 [SB-734909] | 6.82
O=C(Nc1n[nH]c2nc(-c3ccccc3)c(Br)cc12)C1CC1 [SB-708998] | 7.22
